Compound activity deposited in PubChem by several laboratories.
Mcl-1 Bim block: human Bim-Mcl-1 interaction inhibition; Q07820; Bead-based flow cytometry, Bim peptide-Mcl-1 binding; inhibition, % at 10 µM; 0.1% of 190,000 active; AID 1009; in the data active means inhibition above about 40%
Target sequence (Q07820 whole entry, looked up): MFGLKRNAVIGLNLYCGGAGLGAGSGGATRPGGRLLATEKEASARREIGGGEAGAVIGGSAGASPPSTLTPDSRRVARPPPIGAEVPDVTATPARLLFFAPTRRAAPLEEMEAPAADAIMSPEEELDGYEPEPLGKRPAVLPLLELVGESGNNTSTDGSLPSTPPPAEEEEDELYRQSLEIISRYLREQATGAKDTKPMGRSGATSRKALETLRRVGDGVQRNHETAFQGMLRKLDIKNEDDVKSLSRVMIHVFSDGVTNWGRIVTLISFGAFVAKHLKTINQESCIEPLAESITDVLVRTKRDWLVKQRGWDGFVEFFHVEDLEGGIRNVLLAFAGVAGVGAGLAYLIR
Arbovirus inh: blocks arbovirus infection. arbovirus infection cell-based antiviral screen. inhibition, % at 10 µM. 0.37% of 200,000 active. AID 1251; in the data active means inhibition above about 30%
14-3-3 Bad inh: disrupts binding of bovine 14-3-3 zeta to phospho-Bad peptide; 0.71% of 220,000 active; inhibition, % at 21.7 µM; P63103; TR-FRET 14-3-3zeta/Dy647-pBad peptide displacement, 1 h;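 active means inhibition above about 70%, limit read from the data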
Target sequence (P63103 whole entry, looked up): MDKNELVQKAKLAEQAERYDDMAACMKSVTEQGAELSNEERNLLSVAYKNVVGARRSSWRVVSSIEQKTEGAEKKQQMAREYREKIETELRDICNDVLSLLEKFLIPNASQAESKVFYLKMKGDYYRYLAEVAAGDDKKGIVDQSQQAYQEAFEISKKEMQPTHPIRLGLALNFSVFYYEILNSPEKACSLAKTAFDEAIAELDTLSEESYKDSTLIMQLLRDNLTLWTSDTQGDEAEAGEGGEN
Mcl1-Bid inh: disrupts binding of human Mcl-1 to Bid peptide; Q07820; TR-FRET Mcl-1/Bid-Dy647 peptide binding, 1536-well; inhibition, % at 21.7 µM; 0.97% of 220,000 active;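 active means compounds that cut the binding signal by more than half at the single screening dose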;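 further: His-tagged Mcl-1 with europium anti-His antibody binding Bid BH3 peptide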
Mcl1 Noxa PPI: Mcl-1/Noxa interaction inhibition | TR-FRET Mcl-1/Noxa peptide binding, 2 h | inhibition, % at 21.7 µM | 1.5% of 220,000 active | AID 1022;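 active means compounds that cut the protein-peptide binding signal by more than 50% relative to plate controls in a single-dose test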;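 further: His-tagged Mcl-1 with rhodamine Noxa BH3 peptide and terbium anti-His antibody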
Each line names hits and unclear results; the compound was inactive in the other large screens; [ ] = another dose, or the depositor's remark. Hits are enriched below; roughly 3% of the tested compounds scored in any of these assays.

Cc1ccc(NC(=O)C(=O)NCCN2CCN(C(=S)Nc3ccccc3)CC2)cc1	none
COc1ccc(C(CC(=O)c2ccccc2)CC(=O)c2ccccc2)cc1	none (no result: Mcl-1 Bim block, Arbovirus inh)
Cc1ccc(CSc2nnc(-c3ccco3)o2)cc1	none
CCOC(=O)c1c(C)[nH]c(C(=O)COC(=O)/C=C/c2ccc(O)c(OC)c2)c1C	none
Cc1cc(C)c(C)c(S(=O)(=O)NC(C)C(=O)O)c1C (centres undefined)	none (no result: Mcl-1 Bim block, Arbovirus inh)
Cc1ccc(C)c(N2CCN(C(=O)c3ccc4nc(-c5ccco5)c(-c5ccco5)nc4c3)CC2)c1	none
CCOc1ccc2nc(NC(=O)c3cccc(-c4cc5ccccc5oc4=O)c3)sc2c1	Mcl1-Bid inh 84.3, Mcl1 Noxa PPI 75.5
COCCCn1c(=S)[nH]c2c(sc3ccccc32)c1=O	none
N=C(N)SCP(=O)(c1ccccc1)c1ccccc1	Mcl1-Bid inh 56 (no result: Mcl-1 Bim block, Arbovirus inh)
Oc1ccccc1CNCCCNCc1ccccc1O	Arbovirus inh 44
CN=c1scc(-c2ccccc2F)n1/N=C/c1ccc[nH]1	none
O=C(c1ccccc1C(F)(F)F)N1CCN(S(=O)(=O)c2ccccc2)CC1	none
CC(=O)C(C(C)=O)c1c(Cl)c(O)c(O)c2c(C(=O)c3ccccc3)coc12	Mcl1 Noxa PPI 56.5
C=CCNc1nc(N)c(C(=C(C#N)C#N)c2ccc(Br)cc2)s1	none
O=C(NCc1cccnc1)/C(=C\c1ccc(-c2ccc(Cl)c(Cl)c2)o1)S(=O)(=O)c1ccccc1	Mcl1-Bid inh 55
Cc1c(C(=O)O)cccc1-c1ccc(/C=N/Nc2ccc(Br)cc2)o1	none
O=C(O)c1ccc2nc(-c3ccccc3)c(-c3ccccc3)nc2c1	none
CCN1CCN(C(c2cc(OC)ccc2OC)c2nnnn2Cc2ccccc2)CC1 (centres undefined)	14-3-3 Bad inh 79.3
O=C(CN1CCCCCC1)NCCc1ccc(F)cc1	14-3-3 Bad inh 74.9
COc1ccc2nc(NC(=O)c3sc4nc(C)cc(C)c4c3N)sc2c1	Mcl1 Noxa PPI 52.8 (no result: Mcl-1 Bim block, Arbovirus inh)
Cc1cccc(Sc2nc(-c3ccccc3)ncc2C(=O)O)c1	Arbovirus inh 32
COc1ccc(-c2cc3ccccc3oc2=O)cc1NC(=S)NC(=O)c1ccc2c(c1)OCCO2	14-3-3 Bad inh 77[fluorescence artefact?]
O=C(O)c1ccc(/C=C2\SC(=Nc3ccccc3)N(c3ccccc3)C2=O)cc1	none
COc1cccc2cc(C(=O)NCCc3c[nH]c4ccccc34)c(=O)oc12	none
CCOc1ccc(-c2csc3ncn(-c4ccc(OC)cc4)c(=O)c23)cc1	Mcl1-Bid inh 84.1
CCOc1ccccc1NC(=S)NNS(=O)(=O)c1c(C)cc(C)cc1C	none
O=C(O)c1cc(-c2ccc(/C=C3\NC(=O)N(c4ccccc4)C3=O)o2)ccc1Cl	Mcl1 Noxa PPI 72.7 (no result: Mcl-1 Bim block, Arbovirus inh)
O=[N+]([O-])c1ccc(Sc2cc[n+]([O-])c3ccccc23)c([N+](=O)[O-])c1	none (no result: Mcl-1 Bim block, Arbovirus inh)
COc1cc2c(cc1NC(=O)CC1SC(N3CCCC3)=NC1=O)oc1ccccc12 (centres undefined)	Arbovirus inh 33.2
CCOCCCNc1ncc2c(n1)CC(c1ccc(C)cc1)CC2=O (centres undefined)	none
O=c1c(Cl)c2oc3ccccc3nc-2c2ccccc12	Mcl1 Noxa PPI 62
CCCN(CCC)CCNC(=S)Nc1ccc2nc3n(c(=O)c2c1)CCCCC3	none
COCC(O)CSc1nc(C)[nH]c1[N+](=O)[O-] (centres undefined)	Mcl1-Bid inh 86.7
COc1ccc(C(=O)OC(C)CN2CCN(C)CC2)cc1OC (centres undefined)	14-3-3 Bad inh 88.9
Cc1ccc(C)c(N2CCN(C(=O)CCCN3C(=S)NC(C)(C)CC3C)CC2)c1 (centres undefined)	none
COc1ccc(Cl)cc1NC(=O)C(OC)c1ccccc1 (centres undefined)	14-3-3 Bad inh 86.8
Cc1csc(SCC(=O)NCc2cccc(Cl)c2)n1	none
CNCc1ccccc1OCc1ccccc1F	Mcl1 Noxa PPI 73.6
Cc1cccc(C)c1NC(=O)NN=C1CCCCC1	none (no result: Mcl-1 Bim block, Arbovirus inh)
COc1ccc(Cl)cc1NC(=O)CCNC(=O)OCc1ccccc1	none
COc1cc(C(=O)OC(C)CN2CCN(C)CC2)cc(OC)c1OC (centres undefined)	none
Nc1c(O)ccc2c1C(=O)c1ccccc1C2=O	Mcl1 Noxa PPI 78
O=C(O)c1cc(-c2ccc(/C=C3\NC(=O)N(c4ccc(Cl)cc4)C3=O)o2)ccc1Cl	Arbovirus inh 58.1
O=C(NCCc1ccccc1)c1ccc(=O)oc1	none
COc1ccc(C(=O)Nc2sc3c(c2C(=O)O)CC(C)(C)OC3)cc1	Arbovirus inh 34
COc1ccccc1N1CCN(C(=O)c2ccc3nc(-c4ccco4)c(-c4ccco4)nc3c2)CC1	Mcl1 Noxa PPI 63.1
O=C1c2cccnc2C(Nc2ccccc2)N1Cc1ccco1 (centres undefined)	Mcl1-Bid inh 60, Mcl1 Noxa PPI 60
C/C(=N\Nc1ccc2nncn2n1)c1ccc(Cl)s1	none (no result: Mcl-1 Bim block, Arbovirus inh)
CC(C)Cn1c(=O)[nH]c(=O)c2c(C(F)(F)F)cc(-c3ccccc3)nc21	none (no result: Mcl-1 Bim block, Arbovirus inh)
COc1cccc(N=c2oc3ccccc3cc2-c2nc3ccccc3[nH]2)c1	Mcl1-Bid inh 56
O=c1c(C=NCCCO)c(-c2ccccc2)[nH]n1-c1nc2ccccc2s1	14-3-3 Bad inh 71, Mcl1-Bid inh 62
Cc1ccc(C(=O)N2CC(=O)Nc3ccc(F)cc3C2c2ccc(F)cc2)cc1[N+](=O)[O-] (centres undefined)	Mcl1-Bid inh 52.7
O=[N+]([O-])c1cccc(-c2cc(C(F)(F)F)n3nc(-c4ccccc4)cc3n2)c1	none (no result: Mcl-1 Bim block, Arbovirus inh)
COc1cc(/C=C2/C(=O)NN(c3ccc(Cl)cc3)C2=O)ccc1OC(=O)c1ccco1	Mcl1 Noxa PPI 62.1
Oc1ccc(C=NC2CCCCC2)cc1	none (no result: Mcl-1 Bim block, Arbovirus inh)
CCc1nnc(NC(=O)CSc2n[nH]c(-c3ccccc3O)n2)s1	none
Cc1nc2c(C(=O)NCc3ccccc3Cl)c[nH]n2c(=O)c1Cl	none (no result: 14-3-3 Bad inh)
CN(C)CCCN(C(=O)c1ccc2c(c1)CCCC2)c1nc2c(F)cccc2s1	Mcl1 Noxa PPI 56.1
Cc1ccc(C)c(NC2=CC(=O)CC(C)(C)C2)c1C#N	14-3-3 Bad inh 75.7
CC1c2ccccc2N(NC(=O)Cc2ccccc2)C1C (centres undefined)	none (no result: Mcl-1 Bim block, Arbovirus inh)
COc1ccc(S(=O)(=O)N/N=C(/C)c2cccc(NC(=O)c3ccccc3Cl)c2)cc1	Arbovirus inh 37.0
O=[N+]([O-])c1ccc(-c2cc(-c3ccncc3)nc3ccc4ccccc4c23)cc1	none
COc1ccc(C(c2c(O)ccc3ccccc23)N2CCOCC2)c(OC)c1 (centres undefined)	Mcl1 Noxa PPI 79
CC(C)[C@H](NC(=O)NCCC1=CCCCC1)C(=O)O	Mcl1-Bid inh 93.7 (no result: Mcl-1 Bim block, Arbovirus inh)
NNC(=O)c1sc2cc(C(F)(F)F)cnc2c1-c1cccnc1	none
O=C(Nc1cnccn1)Nc1ccc(Cl)cc1Cl	none
